Data as given in ChEMBL document CHEMBL3988442, “University of Dundee, Small-Polar-MMV Screening Library” (2021).
Among all 69,000 compounds or so, about 950 (1.4%) showed an effect of 50% or more. Shown is part of a subset that was picked to be rich in strong results.

What follows are compounds tested on Mycobacterium tuberculosis (assay: Cornell M. t heat shock assay; further: in the data most compounds retested in dose-response had high values).
Format: functional, organism-based
Design: dose or concentration left out as unconfirmed

SMILES | Percent Effect
Cc1sc2nc(CCN)nc(N(CCN(C)C)CC3CCCO3)c2c1C (stereo not drawn) | -25.67%
CN(C)CCCNC(=O)c1ccc(N(C)S(C)(=O)=O)cc1Cl | 4.922%
CCOc1cc(C)nc(N2CCN(C(=O)c3cc(C)on3)CC2)n1 | -16.01%
O=C(c1csc2nc(-c3ccc(Cl)cc3)cn12)N1CCCC(CO)C1 (stereo not drawn) | 17.74%
Cc1nc(CN2CCC3(CC2)CC(c2cccnc2)C(=O)N3C)cs1.O=C(O)C(F)(F)F.O=C(O)C(F)(F)F (stereo not drawn) | 40.95%
Cn1cnc(S(=O)(=O)N2CC3(CCN(CC4CC4)C3)C2)c1.O=C(O)C(F)(F)F.O=C(O)C(F)(F)F | 2.143%
Cc1csc(CCNCc2cnc3c(c2)c(C)nn3C)n1.Cl | 6.139%
CN(C)C(=O)COC1COC2(CCN(CC3CCOCC3)CC2)C1.O=C(O)C(F)(F)F (stereo not drawn) | -2.67%
CNCC(=O)N1CCCC(c2nccnc2Oc2cccc(F)c2)C1.Cl (stereo not drawn) | -3.012%
CN1Cc2ccccc2N(CC(O)C(F)(F)F)CCC1=O (stereo not drawn) | 42.32%
CS(=O)(=O)N1CC[C@H]2OCC[C@@]2(C(=O)NCc2ccccn2)C1.O=C(O)C(F)(F)F | 65.18%
Cn1ncc2c(=O)[nH]c(CN3CCCC3c3cccs3)nc21 (stereo not drawn) | 80.29%
CS(=O)(=O)CCn1ccc(NC(=O)Cc2ccccc2Cl)n1 | -16.05%
CC(C)OCCCN(CC(=O)N1CCNCC1)C(=O)c1cccc(Cl)c1.O=C(O)C(F)(F)F | -0.6086%
CCc1noc(CS(=O)(=O)Cc2ccccc2Cl)n1 | 95.51%
CNc1cncc(C2CCCN2Cc2ccn(C)n2)n1 (stereo not drawn) | -19.6%
Cc1cc(NCc2nnc3n2CCC3)n2nc(C)c(C)c2n1 | -14.51%
CC(C)n1c2ccccc2c2c1cc(C(=O)N(C)C)n2C(=O)N(C)C | 11.26%
NC[C@H]1CC[C@H](C(NC(=O)c2ccccc2)c2ccccn2)CC1 (stereo partly drawn) | 15.73%
O=C(O)C(F)(F)F.O=C(O)C(F)(F)F.O=C(c1cscn1)N1CCC2(CN(Cc3ccncc3)C2)C1 | -52.86%
O=C(CCCNC(=O)NCC1CCCO1)Nc1ccc(Cl)cc1 (stereo not drawn) | 40.56%
NC(=O)C1CCN(C(=O)Cc2cnc(-c3c(Cl)cccc3Cl)s2)CC1 | 65.47%
CN(CCCO)Cc1cc(Cl)ccc1OCC(O)CN1CCCCCC1 (stereo not drawn) | 44.14%
Fc1ccc(CN2CCOC[C@H](Oc3cccnc3)C2)cc1 | -34.69%

SMILES | Percent Effect
c1ccc(OCCNc2ncnc3sc4c(c23)CCNC4)cc1 | 56.72%
O=C(O)C(F)(F)F.O=C(O)C(F)(F)F.O=C(O)c1c(-c2cccnc2)ncc2c1CCN(Cc1cccnc1)C2 | -14.58%
CCn1nc(C)c(CNC(=O)c2nnc3ccc(Cl)cc3n2)c1C | 42.92%
O=C(c1c[nH]c(=O)c(Cl)c1)N1C[C@@H]2CC[C@H](C1)N(CC1CCC1)C2 | -23.49%
O=C(O)C(F)(F)F.O=C(O)C(F)(F)F.O=C1[C@H]2CN(Cc3ccccn3)C[C@H]2CN1c1ccsc1 | -8.069%
c1cc(-c2ccc3c(c2)CCC32CCNCC2)ccn1 | -56.04%
Fc1ccc(CN2C[C@@H](OCc3ccccn3)[C@H]3COC[C@H]32)cc1.O=C(O)C(F)(F)F.O=C(O)C(F)(F)F | 25.12%
CC(Cn1cccn1)NCc1csc(-c2ccc(F)cc2)n1 (stereo not drawn) | 41.6%
COc1ccc(NC(=O)CCc2c(C)nc3cc(O)nn3c2C)cn1 | 61.44%
CNC(=O)[C@H]1C[C@@H]2CCN(Cc3ccncc3)C[C@H]2O1.O=C(O)C(F)(F)F.O=C(O)C(F)(F)F | -3.411%
CCOCCNC1(c2ccc(Cl)cc2)CCOCC1 | 12.33%
Fc1ccccc1CC1CCN(Cc2nccs2)CC1 | 7.97%
c1ccc(-c2nc3c(c(NCCCn4cncn4)n2)CCNCC3)nc1 | 8.8%
O=C(O)C(F)(F)F.O=C(c1ccc(F)cc1)N1C[C@@H]2COC[C@]2(COc2cccnc2)C1 | 37.91%
Cc1ccc(C(CCNCCN(C)C)C2CCOC(C)(C)C2)cc1.O=C(O)C(=O)O (stereo not drawn) | 1.762%
COc1cc(C(=O)NS(=O)(=O)c2cc(Cl)sc2Cl)ccc1OC(F)F | -14.59%
CC(C)c1nc(CC(=O)Nc2nc(CN3CCCCCC3)cs2)cs1 | 104.4%
COCCN1C[C@H]2CC[C@@H]1CN(CC(=O)Nc1ccn(C)n1)C2 | -13.49%
O=C(O)C(F)(F)F.O=C(O)C(F)(F)F.O=C1[C@H]2CN(Cc3ccccc3)C[C@H]2CN1CCN1CCCC1 | 1.586%
CC(C)(C)Nc1c(C2CCCN(C(=O)C3CC3)C2)nc2ccccn12.Cl (stereo not drawn) | -26.51%
Cc1ccc(OCCN(C)Cc2nccn2C)c(C)c1 | 55.39%
O=C(O)C(F)(F)F.O=C(c1cnccn1)N1CCCC2(CCN(c3ccccn3)C2)C1 (stereo not drawn) | -26.38%
Cn1c(CCC(=O)N2CCCC3(CC2)CNC(=O)O3)nc2cccnc21 (stereo not drawn) | -15.92%
CC(C)CN1CC[C@H]2OCC[C@@H](C(=O)N3CCCO3)[C@@H]2C1.O=C(O)C(F)(F)F | -22.87%

SMILES | Percent Effect
Cl.O=C(Nc1ccc(F)cc1)C(c1ccccc1)N1CCOCC1 (stereo not drawn) | -22.41%
Cc1cc(=O)[nH]c(-n2nc(-c3ccccc3)cc2N)n1 | 105.3%
O=C(O)C(F)(F)F.O=C1COC2(CCN(S(=O)(=O)C3CC3)CC2)CN1c1cccnc1 | -24.7%
Cn1cc(CN2C[C@@H]3COC[C@@H](C(=O)N4CCCCO4)[C@@H]3C2)cn1.O=C(O)C(F)(F)F.O=C(O)C(F)(F)F | 6.742%
Cc1cc(-c2cnc(NCc3cccnc3)nc2C(C)(C)C)on1 | 31.35%
O=c1cc(CN2CCCC2)nc2n1CCCN(CC1CC1)C2 | 59.59%
Cl.O=C(c1cccnc1)N1CCC2(CC1)CNc1c(F)cccc12 | 4.233%
Cc1ccc(CN2CCC3(CC2)CN(c2ccccc2)C(=O)CO3)o1.O=C(O)C(F)(F)F | -15.41%
CC(C)CN1CCN(C(=O)CCn2cccn2)CC1 | 37.09%
Cn1cc(CN2CCC[C@]3(C[C@H](Oc4ncccc4F)CO3)C2)cn1.O=C(O)C(F)(F)F.O=C(O)C(F)(F)F | 15.03%
COc1ccccc1CC(=O)N1CCCC(n2nc(C)nc2C)C1 (stereo not drawn) | -10.87%
CCN(CC)Cc1cn2c(n1)CN(C(=O)c1cnccn1)CC2.O=C(O)C(F)(F)F | -4.073%
CCS(=O)(=O)N1CC(=O)N(CCOc2ccccc2)CC(O)C1 (stereo not drawn) | -13.04%
CCC(C)NC(=O)CS(=O)(=O)Cc1nc(-c2cccs2)no1 (stereo not drawn) | 65.94%
CN1CCC(c2nc3ccc(-c4ccccc4)cn3n2)CC1.O=C(O)C(F)(F)F | -24.93%
Cc1ccc(CN2Cc3nnn(C)c3C(COCc3ccccc3)C2)o1.O=C(O)C(F)(F)F (stereo not drawn) | -18.88%
CC(c1cccc(-c2ncccc2F)c1)N(C)C (stereo not drawn) | 76.79%
CN(C)CC(=O)N1CCc2sc(C(=O)N3CCOCC3)cc21 | 54.7%
CN1CCCCc2c1nc1c(c2N)CCC1.O=C(O)c1cc([N+](=O)[O-])ccc1Cl | -19.05%
CCc1cc(=O)[nH]c(SCc2ccccn2)n1 | 70.99%
O=C(c1ccccn1)N1CCc2c(nc(-c3ccncc3)[nH]c2=O)C1 | -10.2%
Cl.Clc1ccccc1CN1CCc2nc(C3CCCCN3)ncc2C1 (stereo not drawn) | 12.35%
CC(C)c1nc(CN2CCC(CO)CC2)cs1 | 17.89%
CN(C)[C@@H]1CCN(C(=O)CC2CC2)[C@H]1Cc1cnn(C)c1.O=C(O)C(F)(F)F | 1.412%

SMILES | Percent Effect
Cc1cnccc1CNCc1ccc(OC23CCCN(CC2)C3)cc1 (stereo not drawn) | -9.053%
CN(CC(=O)N(C)C1CCCCC1)Cc1nc2c(cnn2C)c(=O)[nH]1 | -5.559%
COc1ccc(Cl)cc1CS(=O)(=O)Cc1nc(C)no1 | 62.62%
O=C(O)C(F)(F)F.O=C(c1cc(C2CC2)on1)N1C[C@@H]2COC[C@]2(COc2cccnc2)C1 | 24.08%
Cc1nc(NC(C)C)nc2c1CN(Cc1cccs1)CC2 | 99.87%
CO[C@H]1CCN(C(=O)Cc2ccsc2)[C@@H]2CN(CC3CC3)C[C@H]12.O=C(O)C(F)(F)F | -6.3%
O=C(O)C(=O)O.c1cc(CN2CCC(c3ccc4c(c3)OCO4)CC2)ccn1 | -9.586%
CCCn1cc(-c2cc(-c3cc(CC)n[nH]3)c(C#N)c(N)n2)c(C)n1 | 41.25%
Cc1cc(N(C)C)nc(C2CCCNC2)n1.Cl (stereo not drawn) | -4.07%
CCC(C)[C@H](N)c1nnc(SCC(=O)Nc2cc(C)ccc2C)o1.Cl (stereo partly drawn) | -10.79%
O=C(NCCOc1ccccc1)Nc1cc(C(F)(F)F)c[nH]c1=O | 24.31%
COC(=O)C1CCN(C(=O)c2nnc3ccc(C)cc3n2)CC1 | 15.86%
Cc1nc(CN2CCC3(CCCN(Cc4ccoc4)C3)C2=O)cs1.O=C(O)C(F)(F)F.O=C(O)C(F)(F)F (stereo not drawn) | -16.93%
Cl.Cn1ccnc1C1(O)CCN(C(=O)Cc2ccccc2)CC1 | -18.55%
CN(C)C(=O)c1ccc2c(c1)N(C)C(CC(=O)NCc1ccno1)CO2 (stereo not drawn) | 79.27%
CCc1cnc(N)nc1NCc1ccc(OC)c(OC)c1 | 5.948%
Cc1cnn(CCNCc2csc(-c3cccs3)n2)c1 | 25.75%
Cl.Nc1cnn(CC(=O)N2CCCCC2)c1 | -8.542%
CC(=O)N1CCC(c2nccnc2Nc2cnccn2)CC1 | 19.92%
COc1ccccc1C(C)N(C)Cc1nc2c(cnn2C)c(=O)[nH]1 (stereo not drawn) | 82.45%
O=C(N1CCCC1)N1CCOCC2(CCN(Cc3cccs3)C2)C1.O=C(O)C(F)(F)F (stereo not drawn) | -28.46%
